According to publication PMC4336329 (PLoS ONE, 2015):
In all, about 310,000 compounds went through this assay and about 14,000 (4.5%) showed an effect of 50% or more. The effect is printed as a negative number. What follows is part of a selection rich in strong results, with near analogues and random picks from the rest.

molecular target: human ether-à-go-go-related gene (hERG) potassium channel (human, UniProt Q12809); assay: primary screen, population patch clamp on CHO cells stably expressing hERG; higher = less effect of the substance
Sequence (Q12809 whole entry, looked up): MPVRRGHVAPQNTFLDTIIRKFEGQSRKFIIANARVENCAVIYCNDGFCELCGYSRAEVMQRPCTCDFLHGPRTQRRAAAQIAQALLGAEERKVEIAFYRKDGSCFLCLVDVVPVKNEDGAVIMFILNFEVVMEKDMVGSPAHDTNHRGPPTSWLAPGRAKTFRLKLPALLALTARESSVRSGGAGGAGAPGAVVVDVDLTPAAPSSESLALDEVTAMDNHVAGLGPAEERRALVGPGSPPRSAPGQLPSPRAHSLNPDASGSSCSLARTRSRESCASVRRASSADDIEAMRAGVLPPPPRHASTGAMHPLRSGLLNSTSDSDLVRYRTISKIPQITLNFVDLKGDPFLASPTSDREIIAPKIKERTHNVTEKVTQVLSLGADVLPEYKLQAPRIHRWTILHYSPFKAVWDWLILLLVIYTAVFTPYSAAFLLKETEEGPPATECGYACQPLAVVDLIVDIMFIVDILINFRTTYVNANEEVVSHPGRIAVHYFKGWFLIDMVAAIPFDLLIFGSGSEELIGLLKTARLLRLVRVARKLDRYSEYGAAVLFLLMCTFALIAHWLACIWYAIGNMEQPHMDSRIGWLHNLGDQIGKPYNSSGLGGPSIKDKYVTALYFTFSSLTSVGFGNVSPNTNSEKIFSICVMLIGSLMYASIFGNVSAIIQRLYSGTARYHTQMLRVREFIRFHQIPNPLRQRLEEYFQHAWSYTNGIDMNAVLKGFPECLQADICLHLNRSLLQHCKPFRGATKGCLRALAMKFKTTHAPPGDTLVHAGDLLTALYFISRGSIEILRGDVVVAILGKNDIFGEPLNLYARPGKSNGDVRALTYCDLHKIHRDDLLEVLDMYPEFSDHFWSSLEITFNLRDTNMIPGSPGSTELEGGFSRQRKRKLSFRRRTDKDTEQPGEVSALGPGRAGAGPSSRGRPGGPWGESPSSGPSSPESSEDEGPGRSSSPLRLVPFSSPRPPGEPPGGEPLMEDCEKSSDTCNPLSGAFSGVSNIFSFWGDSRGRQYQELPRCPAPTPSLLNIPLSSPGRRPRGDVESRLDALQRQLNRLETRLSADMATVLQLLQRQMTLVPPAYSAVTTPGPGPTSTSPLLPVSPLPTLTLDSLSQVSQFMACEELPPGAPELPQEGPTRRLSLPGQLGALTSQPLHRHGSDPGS
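Further: peak tail current of the secondary pulse compared with the same well before compound.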

| Compound | hERG current change (%, negative = inhibition) at 10uM [%] |
| --- | --- |
| COc1cc(C2C(=O)N(C3CCCC3)CC(=O)N2Cc2ccco2)ccc1OC(C)C (stereo not shown) | -27.6 |
| CCOC(=O)c1ccccc1NC(=O)c1c(F)c(F)c(F)c(F)c1F | 10.2 |
| COc1ccc(OC)c(C(O)c2coc3ccc(O)c(CN4CCOCC4)c23)c1 (stereo not shown) | -11.4 |
| C1=C(c2ccccc2)Nc2ncnn2C1c1ccccc1 (stereo not shown) | -5.26 |
| CCOC(=O)c1cnc2c(C)cccc2c1NCCCN1CCOCC1 | -72.8 |
| CCCNc1nc2c(c(=O)[nH]c(=O)n2C)n1CCC(C)C | -0.274 |
| CC(C)(C)c1ccc(OCCC(=O)OCC(=O)NC(=O)NC2CCCC2)cc1 | 10.7 |
| O=C1C=C(c2ccc3c(c2)OCO3)C[C@@H](c2ccc3c(c2)OCO3)C1 | 10.9 |
| CCOC(=O)N1CCN(CC(O)c2ccc3cc[nH]c3c2)CC1 (stereo not shown) | -30.4 |
| Cc1nc(NCCc2ccccc2)c(C#N)c(C)c1[N+](=O)[O-] | 6.5 |
| CC(C)(Oc1ccc(Cl)cc1)C(=O)NCCCn1ccnc1 | -21.2 |
| COc1ccc(S(=O)(=O)N2CCCOC2CNC(=O)C(=O)NCCCn2ccnc2)cc1 (stereo not shown) | -3.17 |
| Cc1nc2ccccn2c1C(=O)Nc1ccc(Cl)cc1 | 1.65 |
| CNC(=O)c1c(N)sc2c1CCCCC2 | -3.16 |
| COC(=O)c1ccccc1NC(=O)CC(NCc1ccccc1)C(=O)O (stereo not shown) | -20.7 |
| COc1ccc(N2CCN(C(=O)c3cccn4c(=O)c5ccccc5nc34)CC2)cc1 | -60.1 |
| CC1CN(CCCCSc2ccccc2)CC(C)O1.Cl (stereo not shown) | -8.71 |
| O=C(c1ccc([N+](=O)[O-])o1)N1CCN(c2nc3ccc(F)cc3s2)CC1 | -23.7 |
| COc1ccc(Br)cc1CN(C)C(=O)Cc1ccc(OC)c(S(=O)(=O)N2CCOCC2)c1 | -41 |
| COc1ccc(-c2nnc(SC(C(=O)c3c[nH]c4ccccc34)c3ccccc3)n2N)cc1OC (stereo not shown) | 2.03 |
| CCOC(=O)C1(CCOc2ccccc2)CCN(Cc2ccc(F)c(OC)c2)CC1 | -35.3 |
| O=C(NC1CCN(C(=S)Nc2ccc(Cl)cc2)CC1)c1ccco1 | -72.8 |

| Compound | hERG current change (%, negative = inhibition) at 10uM [%] |
| --- | --- |
| CC(=O)c1sc(NC(=O)C2CC(=O)N(Cc3ccco3)C2)nc1-c1ccccc1 (stereo not shown) | -59.4 |
| CCN(CC)CCn1c2ccccc2c2cnc(N)c(C#N)c21 | -60.5 |
| CN(C)/N=C/c1ccc(OS(=O)(=O)c2ccccc2)cc1 | 8.55 |
| O=C(CSc1ccc(Cl)cc1)N1CCN(c2ncc(C(F)(F)F)cc2Cl)CC1 | -26 |
| CCc1ccc(N2CC(C(=O)Nc3ccc(C)c(S(=O)(=O)N4CCOCC4)c3)CC2=O)cc1 (stereo not shown) | -34.6 |
| FC(F)Sc1ccc(-n2cc(-c3ccc(Cl)cc3)[n+]3c2CCC3)cc1.[Br-] | -74.3 |
| CCn1c(=O)c(C(=O)CN2CCN(S(=O)(=O)c3ccccc3)CC2)c(N)n(Cc2ccccc2)c1=O | -14.6 |
| C=CCN(CC=C)CCCOc1ccccc1C(=O)OC.O=C(O)C(=O)O | -72.4 |
| CCN(CC)CCCNC(=O)C1CCN(C(=O)c2cc3sccc3n2Cc2ccc(F)cc2)CC1 | -2.11 |
| Cc1cccc(CS(=O)(=O)Cc2ccc(C(=O)NCCCN3CCOCC3)o2)c1 | -12.6 |
| O=C(CSc1nnc(-c2ccco2)n1-c1ccccc1)NCc1ccc2c(c1)OCO2 | -73.4 |
| O=C1N/C(=C\c2ccc(O)cc2)C(=O)c2ccccc21 | -1.53 |
| CC(=O)CCC(=O)N1CCC(n2nccc2NC(=O)c2ccccc2C)CC1 | 9.06 |
| Cc1cc(OCCCN2CCCC2)ccc1Cl | -42.9 |
| CC(=O)Nc1ccc(C(=O)N2CCN(S(=O)(=O)c3ccc4c(c3)OCCCO4)CC2)cc1 | 5.45 |
| Cc1cc(C)c(C)c(S(=O)(=O)N2CCN(c3ncnc4sc(C)c(C)c34)CC2)c1C | 8.21 |
| CCOC(=O)C1CCCN(Cc2ccc(OCc3ccccc3)c(OC)c2)C1.O=C(O)C(=O)O (stereo not shown) | -62.2 |
| COc1ccc(NC(=O)CN(C)C(=O)CN2C(=O)NC3(CCCCC3)C2=O)cc1 | 3.29 |
| Cc1ccc(OCC(=O)N2CCN(C(=O)c3cccc(F)c3)CC2)cc1 | -13.3 |
| Cc1ccc(CNC(=O)CCC2CCCN(C(=O)c3ccc4c(c3)OCO4)C2)o1 (stereo not shown) | -20.5 |
| CCn1cnc2sc(C(=O)Oc3cccc(C)c3)c(C)c2c1=O | 19.9 |
| O=C(O)CCCN1C(=O)C2C3c4ccccc4C(c4ccccc43)[C@@H]2C1=O (stereo partly shown) | 13 |

| Compound | hERG current change (%, negative = inhibition) at 10uM [%] |
| --- | --- |
| CCOC(=O)c1c(NC(=O)C2CCCO2)sc(C(=O)OC(C)(C)C)c1C (stereo not shown) | 9.29 |
| COc1ccc(C2C3=C(CC(C)(C)CC3=O)Oc3ncn4nc(-c5cccnc5)nc4c32)cc1 (stereo not shown) | -2.59 |
| CCCC(c1nnnn1Cc1ccc(F)cc1)N1CCN(C2CCCCC2)CC1.Cl (stereo not shown) | -62.4 |
| CC(C)n1cc(CN2CCN(CCc3ccccc3)C(CCO)C2)cn1 (stereo not shown) | -53.4 |
| CC(C)c1ccc2oc(=O)cc(CN3CCN(c4ccccc4)CC3)c2c1 | -10.4 |
| CCOC(=O)C1=C(SCC(=O)Nc2ccccc2)NC(=O)C(C#N)C12CCCCC2 (stereo not shown) | -5.43 |
| Cn1cc(CN2CCN(CCc3ccccc3)C(CCO)C2)cn1 (stereo not shown) | 4.52 |
| Cc1cccc(NS(=O)(=O)c2nnc(NC(=O)c3cccc(C)c3)s2)c1 | 2.44 |
| CCC(=O)c1ccc2c(c1)OCCO2 | 3.36 |
| COC(=O)c1ccc(CSc2ccc3nnc(-c4ccccc4)n3n2)o1 | -53.5 |
| COc1ccc(N2CCN(C(=O)CCc3ccc(S(=O)(=O)NC(C)C)cc3)CC2)cc1 | -7.82 |
| Br.CCCN(CCC)C1CCc2cccc(O)c2C1 (stereo not shown) | -10.6 |
| CC(C)NCC(O)COc1c(F)cc(Br)cc1F.Cl (stereo not shown) | -4.33 |
| CCC1CCCCN1CCCNC(=O)CS(=O)Cc1nc(-c2ccc(OC)c(OC)c2)oc1C (stereo not shown) | 5.21 |
| O=C(NCCN1CCCCC1)c1ccco1 | 7.02 |
| Cc1ccc(N2CCOCC2)c2c1C(=O)c1ccccc1C2=O | -19.1 |
| Cc1ccc(C)c(S(=O)(=O)Nc2cc(SCC(=O)O)c(O)c3ccccc23)c1 | 5.34 |
| CCCc1cc(=O)oc2cc(C)cc(OCC(=O)NCCN3CCOCC3)c12 | 6.05 |
| CCC(C)n1c(SCc2ccc([N+](=O)[O-])cc2)nc2ccsc2c1=O (stereo not shown) | -11.6 |
| O=C(CCCn1c(=O)oc2ccccc21)N1CCN(c2ccccn2)CC1 | -47.6 |
| Cc1c(NC(=O)COC(=O)c2cc(-c3ccc(-c4ccccc4)cc3)nc3ccccc23)c(=O)n(-c2ccccc2)n1C | 28.4 |
| CCCCNC(=O)CC1N=C2c3ccccc3N=C(SCC(=O)Nc3cccc(C)c3)N2C1=O (stereo not shown) | -52.6 |

| Compound | hERG current change (%, negative = inhibition) at 10uM [%] |
| --- | --- |
| Cc1ccccc1-c1nnc(-c2ccccc2)o1 | -6.58 |
| O=C(NC1CCN(C(=S)Nc2ccc(F)cc2)CC1)c1ccco1 | -39 |
| COc1ccc(OCCSc2nnc(CCNC(=O)c3ccc(OC)cc3)n2C)cc1 | -6.83 |
| NC(=O)CSc1oc(-c2cccs2)nc1S(=O)(=O)c1ccccc1 | -15.5 |
| O=C(Cc1ccccc1)N1CCN(C/C=C/c2ccccc2)CC1 | -19.5 |
| COc1ccc(N=C2SCC(c3ccc(C)cc3)=NN2CCO)cc1 | -9.63 |
| CC(=O)c1cccc(OCc2cc(C(=O)NC3CCN(Cc4ccccc4)CC3)no2)c1 | -62.9 |
| CN(C)S(=O)(=O)c1ccc(N2CCCC2)c(C(=O)Nc2nc(-c3cc(F)ccc3F)cs2)c1 | 0.334 |
| C=CCn1c(SCC(=O)CC(=O)OCC)nc2cc(C(=O)N3CCC(C(N)=O)CC3)ccc2c1=O | 13.7 |
| CC1CCCN(CC(=O)Nc2ccc(S(=O)(=O)N3CCCC3)cc2)C1 (stereo not shown) | 1.82 |
| CCOC(=O)CCN(c1ccccc1)S(=O)(=O)c1ccc(-c2ccc(=O)[nH]n2)s1 | -29.3 |
| O=[N+]([O-])c1ccc2c(c1N1CCCCC1)=NC1(CCCCC1)[N+]=2[O-] | -8.78 |
| Cc1ccccc1NC(=S)N(CCCN1CCCCC1)Cc1ccco1 | -45.4 |
| CN1CCN(c2oc(-c3ccccc3F)nc2S(=O)(=O)c2ccc(Cl)cc2)CC1 | -57.6 |
| CCS(=O)(=O)c1nc(S(=O)(=O)c2ccc(C)cc2)c(NCCCn2ccnc2)s1 | -26.5 |
| Cc1ccc(-c2csc(NC(=O)CN3CCC(C(N)=O)CC3)n2)cc1 | 8.38 |
| O=C(COC(=O)c1c(F)cccc1Cl)NC(=O)Nc1ccc2c(c1)OCCO2 | 12.4 |
| O=C(Nc1cccc(-c2cccc(Cl)c2)c1)C1CCN(CC2CCOC2)CC1 (stereo not shown) | -77.2 |
| CN(C)c1cc(NC(=O)CNC(C)(C)C)c2ccccc2n1.O=C(O)C(=O)O | -24.4 |
| O=C(O)C1CCCN(S(=O)(=O)c2ccc(F)cc2)C1 (stereo not shown) | 20.4 |
| CC(C)Oc1cccc(C(=O)Nc2ccc(Br)cc2F)c1 | 7.79 |
| C=CCNC(=O)C1CC(=O)N(c2ccc(OCC(=O)Nc3ccc(OC)cc3)cc2)C1 (stereo not shown) | -3.5 |
